Compound activity as filed in PubChem BioAssay.
PI5P4K alpha inh = qHTS for Inhibitors of phosphatidylinositol 5-phosphate 4-kinase (PI5P4K). PI5P4Kalpha enzyme, ADP-Glo luminescence, 60 min; stronger effect = lower value. max response, %. 330,000 tested, 1.2% active; active = max response of -50% or lower; inconclusive = between -30% and -50%; inactive = -30% or higher; also: value at the top dose of about 77 µM
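PI5P4Kalpha ADP-Glo assay; 5 microM ATP final; 60 min RT reaction; HEPES pH 7.4/EGTA/CHAPS, 5% DMSO; controls lacking substrate or enzyme; luminescent end-point.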
Pol iota inh = qHTS for Inhibitors of Polymerase Iota; DNA polymerase iota (Homo sapiens), Q9UNA4; Pol iota fluorescent replication assay, 10 min; Potency, µM (highest dose often 115 µM), usual class: inhibitors; 390,000 tested, 1% active; AID 588590, 2011
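Fluorescent replication assay read twice, at 0 min and 10 min after adding 50 nM (final) substrate. Enzyme (10 nM) and compounds were first incubated 15 min at room temperature; enzyme-free buffer wells were negative controls.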
WRN inhibitor = qHTS for Inhibitors of WRN Helicase | WRN helicase unwinding, fluorescent forked duplex, kinetic | AID 651768, 2012 | 360,000 tested, 0.46% active | Potency, µM (titrated, usually from 114 µM), hits mostly inhibitors; also: nearly all actives have a fitted effect of over 55% in size
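Kinetic red-fluorescence monitoring (525/598 nm) tracks WRN helicase activity after 100 nM fluorophore-quencher forked duplex and 2 mM ATP are added to 20 nM enzyme pretreated 15 min at room temperature with compound.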
Pol beta inh = qHTS Assay for Inhibitors of DNA Polymerase Beta | Potency, µM (top dose mostly 114 µM), most hits filed as inhibitors | Pol beta primer extension/strand displacement, fluorescence kinetic | 340,000 tested, 1.3% active | P06746
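Pol beta (10 nM) and compounds were preincubated 15 min at room temperature, then 50 nM substrate (final) started primer extension/strand displacement. Reads were taken at 0 and 10 min; concentration-response data were fitted to a four-parameter Hill equation.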
Pol eta inh-1 = qHTS for Inhibitors of Polymerase Eta; recombinant Pol eta, fluorescent DNA replication assay; Potency, µM (top dose mostly 114 µM), actives largely listed as inhibitors; 390,000 tested, 1.2% active; AID 588591, 2011
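Fluorescent replication assay: 50 nM final substrate added after a 15 min room-temperature compound preincubation with 10 nM enzyme. Signal taken at 0 min and again at 10 min.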
Pol kappa inh-1 = qHTS for Inhibitors of Polymerase Kappa; purified Pol kappa, fluorescent DNA synthesis assay, 10 min; AID 588579, 2011; 400,000 tested, 0.53% active; DNA polymerase kappa (Homo sapiens), Q9UBT6; Potency, µM (highest dose often 107 µM), most hits filed as inhibitors
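Kinetic fluorescence screen: compound preincubated 15 min RT with 10 nM enzyme; 50 nM substrate (final) initiates; reads at 0/10 min.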
PGK validate = qHTS for inhibitors of Phosphogylcerate Kinase: Hit Validation Screen; shares compounds with Pol kappa inh-1; TbPGK coupled GAPDH assay, Kinase-Glo luminescence; Potency, µM (titrated, usually from 57.5 µM), hits mostly inhibitors; 500 tested, 79% active; AID 686980, 2013; also: nearly all actives have a fitted effect of over 65% in size
POLI cherry-pick = qHTS for Inhibitors of Polymerase Iota: Confirmatory Assay for Cherry-picked Compounds | shares compounds with Pol kappa inh-1 | Pol iota primer extension, TAMRA/BHQ fluorescence | Potency, µM, hits mostly inhibitors | 1,500 tested, 77% active
Pol kappa inh-2 = qHTS for Inhibitors of Polymerase Kappa: Confirmatory Assay for Cherry-picked Compounds; shares compounds with Pol eta inh-1; purified Pol-kappa, fluorescent strand-displacement substrate; Potency, µM, hits mostly inhibitors; 920 tested, 76% active; AID 720501, 2013
Pol eta inh-2 = qHTS for Inhibitors of Polymerase Eta: Confirmatory Assay for Cherry-picked Compounds. AID 720502, 2013. Pol eta primer extension, TAMRA/BHQ fluorescence, 10 min. shares compounds with Pol eta inh-1. Potency, µM, usual class: inhibitors. 2,600 tested, 64% active
Numbers stand for hits; . = inactive; ? = inconclusive; / = no result shown; [ ] = dose if it differs, or a comment. In the library only some 2.8% were active in any assay of this set; here they are far more common. Unless noted, calls follow the shape of the dose curve; as a rule, active = well fitted curve in the direction sought with a large enough effect; inconclusive = small, poorly fitted or top-dose-only effect, or another doubt; inactive = no such curve, though single readings can be large; an effect the other way counts as inactive or inconclusive.

SMILES	PI5P4K alpha inh	Pol iota inh	WRN inhibitor	Pol beta inh	Pol eta inh-1	Pol kappa inh-1	POLI cherry-pick	Pol eta inh-2	others
COc1cccc(-n2cnc3c(sc4nc(N5CCOCC5)c5c(c43)CCCC5)c2=O)c1	.	.	.	.	.	.	/	/
COc1ccc(-n2c(SCC(=O)NCc3ccc(Cl)cc3)nc3ccsc3c2=O)cc1	/	.	/	.	.	.	/	/
Oc1cccc2cc3cccc(O)c3c(O)c12	.	.	/	.	.	.	/	/
Cc1cc(/C=C2/C(=O)N(C)C(=S)N2C)c(C)n1C1CC1	.	.	.	.	.	.	/	/
O=C(Nc1cccnc1)c1cccc(-c2cc3ccccc3oc2=O)c1	.	.	.	?	.	.	/	/
Cc1ccccc1NC(=O)CN1C(=O)S/C(=C\c2cccn2-c2cccc(C(=O)O)c2)C1=O	.	?	?	.	3.5µM	25µM	42	48
COc1cc2c(cc1OC)CN(Cc1cc(=O)n3cc(C)ccc3n1)CC2	.	.	.	.	.	.	/	/
CC1(C)c2[nH]c3ccccc3c2C[C@@H]2C(=O)N(c3ccc(F)cc3F)C(=O)N21	/	.	/	/	.	.	/	/
O=C(CCN1C(=O)/C(=C/c2ccco2)SC1=S)Nc1ccc(O)cc1C(=O)O	-63	4.5µM	32µM	22µM	5.6µM	?	47	30	Pol kappa inh-2=13
O=C1/C(=C\c2ccc(O)cc2)SC(=S)N1c1cccnc1	.	?	.[11.6 µM]	?	?	.	?	/
COC(=O)C1=CN(c2ccccc2OC)C(N)=C(C#N)C1c1cccc([N+](=O)[O-])c1 (stereo not drawn)	.	/	.	/	/	/	/	/
C=C1c2cccc(O)c2C(O)=C2C(=O)[C@]3(O)C(O)=C(C(N)=O)C(=O)[C@@H](N(C)C)[C@@H]3[C@@H](O)[C@H]12	-58	2.8µM	?	11µM	32µM	6.3µM	7.5	13	Pol kappa inh-2=3.8
Cc1cccc(C)c1-n1cccc1/C=C1\SC(=S)N(c2cccc(C(=O)O)c2)C1=O	?	?	?	40µM	?	.	?	?	Pol kappa inh-2=60
COc1ccc(C(=O)c2cc3ccc(O)cc3oc2=O)cc1	/	?	.	.	.	.	/	/
Cc1nn(-c2ccccc2)c2nc(C3CC3)cc(C(=O)Nc3ccccc3F)c12	/	.	/	.	.	.	/	/
C=CC(=O)N1C/C(=C/c2ccc(F)cc2)C(=O)/C(=C\c2ccc(F)cc2)C1	.	11µM	40µM	/	10µM	79µM	60	76	PGK validate=5.8µM
O=C1C=C(O)CC(c2ccco2)C1 (stereo not drawn)	.	4.5µM	?	6.3µM	3.2µM	?	75	30	Pol kappa inh-2=17
N=C1/C(=C\c2ccc(-c3cccc(C(=O)O)c3)o2)C(=O)N=C2SC=C(c3ccccc3)N12	-98	20µM	40µM	20µM	8.9µM	40µM	30	9.5
CN1/C(=C\C=C2/SC(=S)NC2=O)C(C)(C)c2ccccc21	-77	28µM	28µM	22µM	79µM	45µM	75	76	Pol kappa inh-2=38
O=C(CCSCc1ccccc1Cl)N1CCN(c2ccc(F)cc2)CC1	/	.	/	.	.	.	/	/
Cc1ccc[n+](-c2nc([O-])sc2C=O)c1	?	?	.[11.6 µM]	?	22µM	?	?	?
Cc1cccc(NC(=O)CSc2nc(=O)n(Cc3ccccn3)c3c2CCC3)c1C	/	.	/	.	.	.	/	/
CC(=O)Nc1ccc2c(c1)-c1ccc(F)cc1C2	.	.	.	/	.	.	/	/
CSc1ccc(C2C(C#N)=C(N)Oc3c2ccc(=O)c2c(C)oc(C)c32)cc1 (stereo not drawn)	-65	?	?	?	11µM	50µM	/	?
O=C(O)C1=C(C(=O)O)C2C=CC1C2	.	?	.[11.6 µM]	/	20µM	?	/	?	PGK validate=10µM;Pol kappa inh-2=24
SMILES	PI5P4K alpha inh	Pol iota inh	WRN inhibitor	Pol beta inh	Pol eta inh-1	Pol kappa inh-1	POLI cherry-pick	Pol eta inh-2	others
CCOC(=O)Cc1csc(SCC(=O)N(CC(C)C)c2c(N)n(Cc3ccccc3)c(=O)[nH]c2=O)n1	.	.	.	/	.	.	/	/
CCCC1=NN2C(=N)/C(=C\c3cc(C)n(-c4cccc(C)c4)c3C)C(=O)N=C2S1	.	?	.	.	.	.	/	/
CC(=O)c1cccc(NC(=O)CCn2nc(C)c(S(=O)(=O)N(C)C)c2C)c1	/	.	/	.	.	.	/	/
COc1ncc2nc(-c3ccccc3)c(=O)n(C)c2n1	/	/	/	/	/	.	/	/
CCCCC(=O)Nc1sc2c(c1-c1nc3ccccc3s1)CCN(C(C)C)C2	/	/	/	/	/	/	?	/	Pol kappa inh-2=11
COC(=O)c1c(Oc2ccc(OC)cc2)nnc(-c2ccccc2)c1-c1ccccc1	/	.	/	.	.	.	/	/
COc1cc(/C=C/C(=O)O)cc(S(=O)(=O)Nc2ccccc2C(=O)NCc2ccco2)c1OC	.	?	.[11.6 µM]	/	22µM	?	/	?
COCCN(CCOC)Cc1cc(=O)oc2cc(C)c(Cl)cc12	.	/	.	/	/	/	/	/
CC1(OC(=O)c2ccc(Cl)nc2)C(=O)C=C2C=C3CCCN3C=C2C1=O (stereo not drawn)	?	?	?	25µM	14µM	50µM	67	48
CCOC(=O)c1cnc2ccc(OC(F)(F)F)cc2c1Nc1ccccc1C(=O)O	/	.	/	.	.	.	/	/	PGK validate=.
O=C(CSc1nc2ccccc2c(=O)n1-c1ccccc1)NC(=O)CN1CCCC1=O	.	?	.[11.6 µM]	12.6µM	44.7µM	?	/	?
COc1ccccc1CNC(=O)C1CCCN(c2nnc(-n3c(C)ccc3C)s2)C1 (stereo not drawn)	/	.	/	.	.	.	/	/
CCOC(=O)N1CCN(C(=O)Cn2ncc3ccccc32)CC1	.	?	.	20µM	?	?	/	?
